Source: PMC12431657, “Discovery and mechanistic insights of dibenzoylmethane as a broad spectrum inhibitor of coronavirus” (PLOS Pathogens, 2025)
Counter-ions that a name gives are not always drawn. Like-named read-outs stand apart in the source and are kept apart here. In all, about 3,300 compounds went through this assay and about 60 (2%) showed an effect of 50% or more. The sample as a whole holds a higher share of strong results than the screen did. Bridge positions count the residues as written; N and C are the ends. Square brackets hold non-standard residues; d marks the D form. Peptide text beside a SMILES is read from it. * marks the point of attachment. Ileψ(thiazoline)Cys = CC[C@H](C)[C@H](N)C1=N[C@H](C(=O)*)CS1; NMePhe(4-NMe2) = CN[C@@H](Cc1ccc(N(C)C)cc1)C(=O)O; Pip(4-oxo) = O=C1CCN[C@H](C(=O)O)C1; Picolinoyl(3-OH) = O=C(c1ncccc1O)*; Phg = N[C@H](C(=O)O)c1ccccc1; dOrn = NCCC[C@@H](N)C(=O)O; dAbu = CC[C@@H](N)C(=O)O

Test system: HCoV-OC43
Parameters: species or system RD; HTS, protection from HCoV-OC43 induced cell death, luminescent cell viability (CellCounting-Lite 2.0), inhibition rate
Settings: 24 h post infection, 1 h compound pre-incubation, 10 µM, inhibitor

| Structure (SMILES) | OC43 Inhibition rate (OC43 Inhibition rate, 24 h) | OC43 Inhibition rate |
| --- | --- | --- |
| Nc1ncnc2c1ncn2[C@@H]1O[C@H](CO)C[C@H]1O [Cordycepin] | – | -0.3% |
| O=C(O)c1ccc(=O)oc1 [Coumalic acid] | – | 10.5% |
| C[C@@H]1C/C=C/C=C/C=C/C=C/[C@H](O[C@@H]2O[C@H](C)[C@@H](O)[C@H](N)[C@@H]2O)C[C@@H]2O[C@](O)(C[C@@H](O)C[C@H]3O[C@@H]3/C=C/C(=O)O1)C[C@H](O)[C@H]2C(=O)O [Natamycin] | – | -0.1% |
| CC1(C)[C@H](OC(=O)c2ccccc2)CC[C@]2(C)C3=CC[C@@]4(C)[C@@H]5C[C@](C)(COC(=O)c6ccccc6)CC[C@]5(C)CC[C@]4(C)C3=CC[C@@H]12 [3,29-O-Dibenzoyloxykarounidiol] | – | -4.4% |
| O=c1cc(-c2ccccc2)oc2c1ccc1ccccc12 [Alpha-Naphthoflavone] | – | 65.1% |
| O=C(O)[C@H](O)[C@H](O)[C@@H](O)[C@H](O)[C@H](O)CO [NSC 42196] | – | 3.4% |
| COc1ccc2cc3n(c(=O)c2c1OC)CCc1cc2c(cc1-3)OCO2 [Oxyberberine] | – | 58.7% |
| Oc1cc(O)cc(/C=C/c2c(O)cccc2O)c1 [Gnetol] | – | -1% |
| CC(=O)O[C@@H]1CC[C@@]2(C)[C@@H](CC[C@]3(C)[C@@H]2[C@H](O)C=C2[C@@H]4[C@@H](C)[C@H](C)CC[C@]4(C)CC[C@]23C)[C@@]1(C)C(=O)O [3-O-Acetyl-11-hydroxy-beta-boswellic acid] | – | 15.2% |
| CC(=O)O[C@@]12CO[C@@H]1C[C@H](O)[C@@]1(C)C(=O)[C@H](O)C3=C(C)[C@@H](OC(=O)[C@H](O)[C@@H](NC(=O)c4ccccc4)c4ccccc4)C[C@@](O)([C@@H](OC(=O)c4ccccc4)[C@H]21)C3(C)C [10-Deacetyltaxol] | – | 0.2% |
| CC(C)=CCC12Oc3cc(O)ccc3C1(O)Oc1cc(O)c([C@H]3C=C(C)C[C@@H](c4ccc(O)cc4O)[C@@H]3C(=O)c3ccc(O)cc3O)c(O)c1C2=O (some centres unmarked) [Sanggenon D] | – | 42.1% |
| N[C@@H](Cc1c[nH]cn1)C(=O)O [L-Histidine (hydrochloride hydrate)] | 2.4% | – |
| CC[C@H]1NC(=O)[C@@H](NC(=O)c2ncccc2O)[C@@H](C)OC(=O)[C@H](c2ccccc2)NC(=O)[C@@H]2CC(=O)CCN2C(=O)[C@H](Cc2ccc(N(C)C)cc2)N(C)C(=O)[C@@H]2CCCN2C1=O [Pristinamycin IA] ({Picolinoyl(3-OH)}-T[dAbu]P[NMePhe(4-NMe2)][Pip(4-oxo)][Phg]; ester 1-C) | – | 1.7% |
| CC(=O)O[C@@H]1CC[C@@]2(C)[C@@H](CC[C@]3(C)[C@@H]2CC=C2[C@@H]4[C@@H](C)[C@H](C)CC[C@]4(C)CC[C@]23C)[C@@]1(C)C(=O)O [3-Acetyl-beta-boswellic acid] | – | 66.7% |
| CC(C)=CCc1c(-c2ccc(O)cc2O)oc2c3c(cc(O)c2c1=O)OC(C)(C)C=C3 [Morusin] | – | 5.8% |
| CC[C@H](C)[C@H](N)C1=N[C@H](C(=O)N[C@@H](CC(C)C)C(=O)N[C@H](CCC(=O)O)C(=O)N[C@H](C(=O)N[C@H]2CCCCNC(=O)[C@H](CC(N)=O)NC(=O)[C@@H](CC(=O)O)NC(=O)[C@H](Cc3cnc[nH]3)NC(=O)[C@@H](Cc3ccccc3)NC(=O)[C@H]([C@@H](C)CC)NC(=O)[C@@H](CCCN)NC2=O)[C@@H](C)CC)CS1 [Bacitracin] ({Ileψ(thiazoline)Cys}-L[dE]IK[dOrn]I[dF]H[dD]N; lactam 4-C) | – | -0.3% |

| Structure (SMILES) | OC43 Inhibition rate (OC43 Inhibition rate, 24 h) | OC43 Inhibition rate |
| --- | --- | --- |
| COc1cc(CNC(=O)CCCC/C=C/C(C)C)ccc1O[C@@H]1O[C@H](CO)[C@@H](O)[C@H](O)[C@H]1O [Capsaicin β-D-glucopyranoside] | – | 0.3% |
| C=C1C[C@@]23CC[C@H]4[C@@](C)(CCC[C@@]4(C)C(=O)O[C@@H]4O[C@H](CO)[C@@H](O)[C@H](O)[C@H]4O[C@@H]4O[C@H](CO)[C@@H](O)[C@H](O)[C@H]4O)[C@@H]2CC[C@]1(O[C@@H]1O[C@H](CO)[C@@H](O)[C@H](O[C@@H]2O[C@H](CO)[C@@H](O)[C@H](O)[C@H]2O)[C@H]1O[C@@H]1O[C@H](CO)[C@@H](O)[C@H](O)[C@H]1O)C3 [Rebaudioside D] | – | 1.1% |
| O=C(c1ccccc1)c1ccccc1 [Benzophenone] | – | -0.1% |
| CN[C@@H](C)[C@H]1[C@H](O)C[C@@]2(C)[C@@H]3CC[C@H]4C(C)(C)[C@@H](NC)CC[C@@]45C[C@@]35CC[C@]12C [Cyclovirobuxine D] | – | 109.3% |
| CCCCCCCCCC(O)CC(=O)O (centres unmarked) [3-Hydroxydodecanoic acid] | – | -3.9% |
| CCCCCCCC/C=C\CCCCCCCCCCCCCC(=O)O [Nervonic acid] | – | -2.1% |
| O=c1cc(-c2ccc(O)cc2)oc2c([C@@H]3O[C@H](CO)[C@@H](O)[C@H](O)[C@H]3O)c(O)c([C@@H]3OC[C@@H](O)[C@H](O)[C@H]3O)c(O)c12 [Vicenin-1] | – | -1.7% |
| CC(C)[C@@H]1NC(=O)CNC(=O)[C@H](C)NC(=O)[C@H](Cc2c[nH]c3ccccc23)NC(=O)[C@H](C)NC1=O [Segetalin B] (cyclo(AGVAW)) | – | -0.5% |
| C[C@H](CCC(=O)NCC(=O)O)[C@H]1CC[C@H]2[C@@H]3CC[C@@H]4C[C@H](O)CC[C@]4(C)[C@H]3C[C@H](O)[C@]12C [Glycodeoxycholic acid (monohydrate)] | -0.8% | – |
| Cn1cc(C(=O)O)ccc1=O [1-Methyl-6-oxo-1,6-dihydropyridine-3-carboxylic acid] | – | 0.2% |
| COc1ccc(-c2oc3c(CC=C(C)C)c(O)cc(O)c3c(=O)c2O[C@@H]2O[C@@H](C)[C@H](O)[C@@H](O)[C@H]2O)cc1 [Baohuoside I] | – | 70.2% |
| CC(=O)NCCCC[C@H](N)C(=O)O [Nepsilon-Acetyl-L-lysine] | – | -0.2% |
| CCC/C=C1\OC(=O)C2=C1CC[C@H](O)[C@H]2O [Senkyunolide I] | – | -0.4% |
| CC1=CC(=O)C(C(C)C)CC1 (centres unmarked) [Piperitone] | – | -0.8% |
| COc1cc([C@H]2Oc3cc([C@H]4Oc5cc(O)cc(O)c5C(=O)[C@@H]4O)ccc3O[C@@H]2CO)ccc1O [Silibinin] | 1.4% | – |
| O=C(CCc1ccc(O)c(O)c1)NCCCNCCCCNCCCNC(=O)CCc1ccc(O)c(O)c1 [Kukoamine A] | – | 2.2% |
